Assay results from a collection of fitness landscapes (doi:10.1126/science.1257360).
The full ranking holds about 140,000 sequences; the median of “enrichment ratio after two sorts for PhoP signalling” is about 0, and the highest 2% start at about 11. The full list was thinned out, with the highest values kept by preference.

B1: PhoQ; a variant is named by its letters at X, in order, P23837 (parent)
chain: MKKLLRLFFPLSLRVRFLLATAAVVLVLSLAYGMVALIGYSVSFDKTTFRLLRGESNLFYTLAKWENNKLHVELPENIDKQSPTMTLIYDENGQLLWAQRDVPWLMKMIQPDWLKSNGFHEIEADVNDTSLLLSGDHSIQQQLQEVREDDDDAEMTHSVAVNVYPATSRMPKLTIVVVDTIPVELKSSYMVWSWFIYVLSANLLLVIPLLWVAAWWSLRPIEALAKEVRELEEHNRELLNPATTRELTSLVRNLNRLLKSERERYDKYRTTLTDLTHSLKTPLXXLQXXLRSLRSEKMSVSDAEPVMLEQISRISQQIGYYLHRASMRGGTLLSRELHPVAPLLDNLTSALNKVYQRKGVNISLDISPEISFVGEQNDFVEVMGNVLDNACKYCLEFVEISARQTDEHLYIVVEDDGPGIPLSKREVIFDRGQRVDTLRPGQGVGLAVAREITEQYEGKIVAGESMLGGARMEVIFGRQHSAPKDE

Variants of: B1
Test: enrichment ratio after two sorts for PhoP signalling (ratio (wild type AVST 3.29)); higher = more functional
Details: with PhoP (E. coli)

| Variant | enrichment ratio |
| --- | --- |
| LCAS | ≤ 0.25 |
| AWQV | ≤ 0.25 |
| QRPC | ≤ 0.25 |
| IARV | ≤ 0.25 |
| HCSE | ≤ 0.25 |
| YKNC | ≤ 0.25 |
| HYGG | ≤ 0.25 |
| ESAV | 2.02 |
| LFIM | ≤ 0.25 |
| WQAC | ≤ 0.25 |
| MMIC | ≤ 0.25 |
| TQCG | 14.9 |
| TQPI | ≤ 0.25 |
| TQCV | 10.8 |
| TQNE | ≤ 0.25 |
| FQCG | 1.7 |
| TQCS | 15.1 |
| TQCP | ≤ 0.25 |
| TQCE | 87.9 |
| TQIE | ≤ 0.25 |
| TQCA | 17.6 |
| TQAI | 3.21 |
| DWCG | ≤ 0.25 |
| HAWL | ≤ 0.25 |

| Variant | enrichment ratio |
| --- | --- |
| SAVY | 1.85 |
| QKIT | ≤ 0.25 |
| GSFP | ≤ 0.25 |
| DITR | ≤ 0.25 |
| PWHF | ≤ 0.25 |
| MSDL | ≤ 0.25 |
| NNLP | ≤ 0.25 |
| RETI | ≤ 0.25 |
| HCYR | ≤ 0.25 |
| RHMQ | ≤ 0.25 |
| WQYV | ≤ 0.25 |
| RTWF | ≤ 0.25 |
| TQEL | ≤ 0.25 |
| TQTH | 6.85 |
| FQCQ | ≤ 0.25 |
| TQCQ | 27.8 |
| TQQP | ≤ 0.25 |
| TQCL | 12.5 |
| SQYS | ≤ 0.25 |
| TQYS | 12.5 |
| TQCI | 16 |
| TQRL | ≤ 0.25 |
| TQYK | ≤ 0.25 |
| TQCK | 1.24 |

| Variant | enrichment ratio |
| --- | --- |
| WRPN | ≤ 0.25 |
| GCIS | 2.07 |
| PPWA | ≤ 0.25 |
| HQSY | ≤ 0.25 |
| RKAR | ≤ 0.25 |
| MEHS | ≤ 0.25 |
| EHIP | ≤ 0.25 |
| HDSA | ≤ 0.25 |
| TQWI | 1.91 |
| TQSK | ≤ 0.25 |
| TQCT | 12.5 |
| NVSA | ≤ 0.25 |
| TQYE | 35.7 |
| NQYE | ≤ 0.25 |
| TQYI | ≤ 0.25 |
| WQCT | ≤ 0.25 |
| TQWA | 17.1 |
| TQSA | 19.8 |
| RNCT | ≤ 0.25 |
| GFAI | ≤ 0.25 |
| GLPN | ≤ 0.25 |
| GAFM | ≤ 0.25 |
| EVEQ | ≤ 0.25 |
| FEQI | ≤ 0.25 |

| Variant | enrichment ratio |
| --- | --- |
| YIWG | ≤ 0.25 |
| TQRK | ≤ 0.25 |
| TQTG | 5.83 |
| TQSI | 11.7 |
| WSSI | ≤ 0.25 |
| TEFF | 6.49 |
| MCRI | ≤ 0.25 |
| TEVE | 11.6 |
| HPLE | ≤ 0.25 |
| MEVE | ≤ 0.25 |
| TELE | 11.2 |
| MELE | ≤ 0.25 |
| TEYE | ≤ 0.25 |
| RSQR | ≤ 0.25 |
| YMEV | ≤ 0.25 |
| GDDV | ≤ 0.25 |
| GDIV | 8.68 |
| GDTM | 4.42 |
| LTVI | ≤ 0.25 |
| GDNY | ≤ 0.25 |
| TDVI | 11.8 |
| GDVM | 28.9 |
| FDVI | ≤ 0.25 |
| GDVI | 20 |

| Variant | enrichment ratio |
| --- | --- |
| GDTV | 13.7 |
| GDYM | ≤ 0.25 |
| GDVA | ≤ 0.25 |
| INWI | ≤ 0.25 |
| VNRI | ≤ 0.25 |
| NHGQ | ≤ 0.25 |
| MSWY | 5.91 |
| SPRG | ≤ 0.25 |
| PPYC | ≤ 0.25 |
| HEPW | ≤ 0.25 |
| EAAS | ≤ 0.25 |
| SSWV | 0.518 |
| SSAE | 10.5 |
| SPAV | ≤ 0.25 |
| SSYV | 1.11 |
| SSPV | 1.03 |
| KSII | ≤ 0.25 |
| SSAV | 12.9 |
| SSID | ≤ 0.25 |
| SSIV | 14.2 |
| SSMV | 18.9 |
| SSII | 16.3 |
| KSIV | ≤ 0.25 |
| EHMI | ≤ 0.25 |

| Variant | enrichment ratio |
| --- | --- |
| WWKN | ≤ 0.25 |
| YRIR | ≤ 0.25 |
| HENW | ≤ 0.25 |
| GDFP | ≤ 0.25 |
| WFHL | ≤ 0.25 |
| EAAQ | ≤ 0.25 |
| SSIE | ≤ 0.25 |
| SCIM | 3.17 |
| AQIS | 13 |
| KSIS | ≤ 0.25 |
| SSMR | ≤ 0.25 |
| SSMD | 3.52 |
| SSMI | 19 |
| SSIS | 11.9 |
| SSIM | 18.4 |
| AQIV | 9.59 |
| NSIS | ≤ 0.25 |
| ADIS | ≤ 0.25 |
| ASCT | 11.1 |
| DRDN | ≤ 0.25 |
| ADGC | ≤ 0.25 |
| QENS | ≤ 0.25 |
| MSVE | ≤ 0.25 |
| VCLI | 5.48 |

| Variant | enrichment ratio |
| --- | --- |
| TNQT | 7.38 |
| KSMF | ≤ 0.25 |
| SSMF | 12.7 |
| SSMS | 11.7 |
| KSIL | ≤ 0.25 |
| SSIL | 12.3 |
| SSMG | 10.3 |
| DPIS | ≤ 0.25 |
| SSHF | ≤ 0.25 |
| SSMW | ≤ 0.25 |
| SQIS | 13.9 |
| SQIV | 5.01 |
| SSEL | 0.485 |
| IRSG | ≤ 0.25 |
| FANW | ≤ 0.25 |
| HNPM | ≤ 0.25 |
| CVPS | ≤ 0.25 |
| FSNW | ≤ 0.25 |
| APGD | ≤ 0.25 |
| SFDK | ≤ 0.25 |
| MPYC | ≤ 0.25 |
| EQDL | ≤ 0.25 |
| SSIG | 11.5 |
| SDII | 11.7 |

| Variant | enrichment ratio |
| --- | --- |
| FSIM | 11.9 |
| TSIG | ≤ 0.25 |
| STME | 8.24 |
| SSME | 16.6 |
| KSIM | ≤ 0.25 |
| KSME | ≤ 0.25 |
| FDIM | ≤ 0.25 |
| KSIG | ≤ 0.25 |
| SYII | ≤ 0.25 |
| SCII | 5.01 |
| KAWR | ≤ 0.25 |
| KQKI | ≤ 0.25 |
| TDSI | 8.92 |
| PNEG | ≤ 0.25 |
| MIVG | ≤ 0.25 |
| NTPE | ≤ 0.25 |
| KFFD | ≤ 0.25 |
| PYGG | ≤ 0.25 |
| PMVC | ≤ 0.25 |
| MEVQ | ≤ 0.25 |
| ATHP | ≤ 0.25 |
| SLVQ | 0.637 |
| SCVQ | 3.12 |
| NEVQ | ≤ 0.25 |

| Variant | enrichment ratio |
| --- | --- |
| YTVQ | 0.393 |
| SQVQ | 15.1 |
| STVQ | 12 |
| ATVA | 1.05 |
| SEVQ | 11.9 |
| ATVQ | 13.9 |
| KYVQ | ≤ 0.25 |
| NQCF | ≤ 0.25 |
| KRSQ | ≤ 0.25 |
| WTEW | ≤ 0.25 |
| QAYY | 10.3 |
| WESK | ≤ 0.25 |
| QQNY | 2.46 |
| WMDF | ≤ 0.25 |
| ACYH | ≤ 0.25 |
| QTFW | ≤ 0.25 |
| QCTH | ≤ 0.25 |
| GYDH | ≤ 0.25 |
| QCCA | ≤ 0.25 |
| QCNH | ≤ 0.25 |
| QCDH | 18.8 |
| QCGH | 24.2 |
| EMTV | ≤ 0.25 |
| PVLS | ≤ 0.25 |

| Variant | enrichment ratio |
| --- | --- |
| KFLE | ≤ 0.25 |
| KSER | ≤ 0.25 |
| FPLC | ≤ 0.25 |
| MSLC | 11.7 |
| QPLC | ≤ 0.25 |
| FSLC | 12.4 |
| FFLC | ≤ 0.25 |
| SILC | 8.13 |
| MSTS | 0.73 |
| FQLC | 2.14 |
| SSLC | 15.2 |
| SYLC | 0.631 |
| QFLC | ≤ 0.25 |
| QGLC | 15.9 |
| EGVI | ≤ 0.25 |
| VVAR | ≤ 0.25 |
| WYHC | ≤ 0.25 |
| SWDN | ≤ 0.25 |
| MGQS | ≤ 0.25 |
| LWFG | ≤ 0.25 |
| HKKG | ≤ 0.25 |
| RSIL | ≤ 0.25 |
| YKDC | ≤ 0.25 |
| IGWW | ≤ 0.25 |

| Variant | enrichment ratio |
| --- | --- |
| PKQD | ≤ 0.25 |
| LTKR | ≤ 0.25 |
| HYAP | ≤ 0.25 |
| MMLC | ≤ 0.25 |
| TSLC | 18.4 |
| KSLC | ≤ 0.25 |
| PNER | ≤ 0.25 |
| RFQL | ≤ 0.25 |
| AKAF | 5.84 |
| KKAF | ≤ 0.25 |
| SIAF | 15.1 |
| AIAF | 12.4 |
| KYAF | ≤ 0.25 |
| SQAF | 3.99 |
| GPRN | ≤ 0.25 |
| NCRE | ≤ 0.25 |
| DCLW | ≤ 0.25 |
| PYCA | ≤ 0.25 |
| HYKI | ≤ 0.25 |
| YMVL | ≤ 0.25 |
| DVFV | ≤ 0.25 |
| GYCS | ≤ 0.25 |
| GGCS | 13.1 |
| GGCI | 0.663 |

| Variant | enrichment ratio |
| --- | --- |
| RGCS | 0.323 |
| TGCS | 13 |
| NGCS | ≤ 0.25 |
| GTCL | 9.42 |
| TTCL | 18.5 |
| WLCL | ≤ 0.25 |
| LTCL | ≤ 0.25 |
| MTRL | ≤ 0.25 |
| STCL | 15.7 |
| SLCL | 11.2 |
| ITCL | ≤ 0.25 |
| PLCL | ≤ 0.25 |
| YTCL | 5.77 |
| MTCI | ≤ 0.25 |
| MTCL | 12.8 |
| GTAR | ≤ 0.25 |
| FHNH | ≤ 0.25 |
| YRKS | ≤ 0.25 |
| GQTP | ≤ 0.25 |
| THVR | ≤ 0.25 |
| MGQG | ≤ 0.25 |
| EIWF | ≤ 0.25 |
| RYFG | ≤ 0.25 |
| GLEL | ≤ 0.25 |

| Variant | enrichment ratio |
| --- | --- |
| GLCL | 13.5 |
| GLNL | ≤ 0.25 |
| MTME | ≤ 0.25 |
| IMWI | ≤ 0.25 |
| TGST | 15.2 |
| SMST | 13.1 |
| SMNT | ≤ 0.25 |
| NIST | ≤ 0.25 |
| AHST | ≤ 0.25 |
| ADST | ≤ 0.25 |
| KMST | ≤ 0.25 |
| TIST | 12.7 |
| RGST | ≤ 0.25 |
| AIST | 6.85 |
| AGST | 14.8 |
| NGST | ≤ 0.25 |
| RSCK | ≤ 0.25 |
| DWGV | ≤ 0.25 |
